An excerpt weighted towards active compounds, which were near 3.3% of everything screened.
AmpC detergent – inhibitors of E. coli AmpC beta-lactamase with detergent | P00811 | AmpC hydrolysis of nitrocefin, absorbance 480 nm, 0.01% Triton | Potency, µM (top dose mostly 114 µM), without a hit: top-dose activity change, negative = inhibition, most hits filed as inhibitors | 0.041% of 370,000 active;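 also: 0% = no-compound wells and -100% = no-enzyme wells; nearly all actives have a fitted effect of over 25% in size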
Target sequence (P00811 whole entry, looked up): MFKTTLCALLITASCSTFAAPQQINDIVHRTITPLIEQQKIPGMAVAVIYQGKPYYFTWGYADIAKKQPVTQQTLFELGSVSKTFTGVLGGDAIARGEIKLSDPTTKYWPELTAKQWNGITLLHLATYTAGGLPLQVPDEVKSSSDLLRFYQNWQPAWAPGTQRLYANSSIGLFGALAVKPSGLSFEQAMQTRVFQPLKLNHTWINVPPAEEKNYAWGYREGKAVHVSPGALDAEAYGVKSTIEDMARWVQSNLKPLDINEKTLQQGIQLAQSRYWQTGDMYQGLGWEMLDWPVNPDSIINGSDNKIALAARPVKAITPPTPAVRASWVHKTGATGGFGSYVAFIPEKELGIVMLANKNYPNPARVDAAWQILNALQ
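AmpC (5.3 nM in the dispensed reagent) in 20 mM phosphate pH 7.0 with 0.01% (detergent screen) or 0.0001% Triton X-100 was preincubated with compounds for 15 min at room temperature. Nitrocefin was then added from an 800 uM solution, and hydrolysis was followed at 480 nm.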
Sm TGR inh – S. mansoni TGR enzyme inhibition | Potency, µM (highest dose often 114 µM), inactives show at the highest dose activity change, negative = inhibition, hits mostly inhibitors | Q962Y6 | 3% of 360,000 active | purified TGR, DTNB reduction, TNB absorbance 405 nm; also: % is scaled to controls: 0 for no effect and ±100 for the full control effect; nearly all actives have a fitted effect of over 60% in size
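TGR 20 nM + NADPH 100 uM (dispensed conc.), cpd preinc 15 min RT; start with NADPH (500 uM addition) then DTNB (15 mM addition). Kinetic TNB absorbance, 405 nm filter. Four-parameter Hill fit across titration.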
SARS PLP yeast – SARS-CoV PLP inhibition in yeast. S. cerevisiae expressing SARS-CoV PLpro, growth rescue. Potency, µM (series often up to 32.9 µM), for inactives: top-dose activity, positive = growth rescue, most hits filed as activators. 0.19% of 330,000 active; calls by dose curve; also: 0% is about no effect; nearly all actives have a fitted effect of over 55% in size
Tb PYK inh – T. brucei pyruvate kinase inhibition; Q57TT1; TbPYK enzyme, Kinase-Glo Plus ATP luminescence, 45 min; Potency, µM (top dose mostly 76.8 µM), without a hit: at the top dose activity, negative = inhibition, actives largely listed as inhibitors; 0.12% of 410,000 active; AID 624173; also: % is scaled to controls: 0 for no effect and ±100 for the full control effect; nearly all actives have a fitted effect of over 50% in size
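T. brucei PYK with substrate was exposed to pin-transferred compounds across a concentration series, then started with 130 uM ADP (final). After 45 min at room temperature, Kinase-Glo Plus luminescence was read, normalized and curve-fitted.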
RE007 growth inh – less growth of the S. pombe RE007 Vpr strain | S. pombe RE007 Vpr strain, BacTiter-Glo ATP luminescence, 24 h | Potency, µM (doses to about 92.2 µM), for inactives: at the top dose activity change, negative = less growth, hits mostly inhibitors | 0.21% of 360,000 active; active = well fitted falling curve with a large enough effect; inconclusive = small, poorly fitted or top-dose-only effect; inactive = no such curve, though single readings can be large or run the other way; also: % is scaled to controls: 0 for no effect and ±100 for the full control effect; nearly all actives have a fitted effect of over 50% in size
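Fission yeast RE007 carrying one integrated HIV-1 vpr copy, seeded at OD 0.01 in PMG+AL medium with 23 nL pinned compound. Grown 24 h at 30 degrees; viability read by BacTiter-Glo luminescence after 5 min.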
AmpC inh no detg – inhibitors of E. coli AmpC beta-lactamase without detergent; P00811; AmpC nitrocefin hydrolysis, absorbance 480 nm, 0.0001% Triton; Potency, µM (highest dose often 57.1 µM), for inactives: at the top dose activity change, negative = inhibition, usual class: inhibitors; 0.52% of 330,000 active;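 also: plate controls were no compound for no effect and no enzyme for full effect; nearly all actives have a fitted effect of over 20% in size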
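AmpC (5.3 nM in the dispensed reagent) in 20 mM phosphate pH 7.0 with 0.01% (detergent screen) or 0.0001% Triton X-100 was preincubated with compounds for 15 min at room temperature. Nitrocefin was then added from an 800 uM solution, and hydrolysis was followed at 480 nm.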
* marks the source's active call; other numbers are inactive results; u = inconclusive; x = no result given; [ ] = dose if it differs, or a comment. Unless noted, calls follow the shape of the dose curve; as a rule, active = well fitted curve in the direction sought with a large enough effect; inconclusive = small, poorly fitted or top-dose-only effect, or another doubt; inactive = no such curve, though single readings can be large; an effect the other way counts as inactive or inconclusive. Potency is read from the fitted curve at half-maximal effect.

SMILES	AmpC detergent	Sm TGR inh	SARS PLP yeast	Tb PYK inh	RE007 growth inh	AmpC inh no detg
O=C1CNC(=S)N1CCc1ccc(O)c(O)c1	8%	1.8µM*	0%	-20%	-9%	-32%
Cc1cc(NC(=O)c2coc(=O)c(Br)c2)ccc1C(C)C	8%	-1%	-3%	0%	-17%	16µM*
O=C(CS)Nc1ccccc1	x	x	x	3%	x	x
Cc1ccc(S(=O)(=O)c2nc(C(C)(C)C)oc2N2CCOCC2)cc1	-5%	1.1µM*	2%	u	-11%	-7%
O=C1NC(=O)N(Cc2ccco2)C(=O)/C1=C/c1ccc(-c2cccc([N+](=O)[O-])c2)o1	u	40µM*	-14%	u	-2%	35µM*
N#Cc1c(-c2cccc(Br)c2)cc(-c2ccco2)[nH]c1=O	-11%	10µM*	-1%	1%	5%	-43%
O=C(CCCn1c(=O)c2sccc2n(Cc2cccc(Cl)c2)c1=O)NCc1ccc2c(c1)OCO2	20%	-2%	x	3%	x	x
CCOc1ccc(-c2cn3c(n2)sc2cc(C(=O)NCCCc4ccccc4)ccc23)cc1	6%	3%	x	0%	x	x
CCn1nnc(NC(=O)c2ccc(-c3ccc(Cl)cc3)o2)n1	-1%	22µM*	-11%	1%	0%	-8%
Cc1ccc(NC(=O)C2CCN(c3nc(-c4ccc(C(C)C)cc4)no3)CC2)c(Cl)c1	0%	7%	x	-3%	x	x
CCOCCCNC(=O)C(c1ccccc1)N(Cc1ccc2c(c1)OCO2)C(=O)c1ccc(NC(C)=O)cc1 (stereo not given)	4%	1%	x	0%	x	x
Nc1ccn(C2CO[C@H](CO)O2)c(=O)n1 (stereo not given in full)	x	x	x	3%	x	x
O=c1[nH]c(Nc2ccccc2)cc2cc(Br)ccc12	x	x	x	-2%	3%	x
Cn1c(O)c(/C=C2\C=c3ccccc3=NC2=O)c(=O)n(C)c1=O	-8%	35µM*	1%	u	3%	-22%
Cc1cccc(N(CC(=O)NCCSCc2ccco2)S(=O)(=O)c2ccccc2)c1	6%	32µM*	-1%	-8%	2%	-1%
O=[N+]1C2=C(CCCC2)N([O-])C12CCCC2	-7%	-31%	6%	4%	0%	-9%
C/C(=N/NC(=O)CNC(=O)/C=C/c1ccco1)c1ccc(Cl)cc1	-1%	8.9µM*	-2%	-1%	-2%	-2%
COc1ccc(NCc2ccccc2-c2nnc(-c3ccccc3)o2)cc1Cl	-1%	0%	x	0%	x	x
CCCCNC(=O)c1ccc2c(=O)n(-c3ccccc3)c(=O)[nH]c2c1	5%	7%	x	-1%	x	x
CCOc1cc(/C=C2\SC(=O)N(c3ccc(O)cc3)C2=O)ccc1O	-5%	-8%	0%	0%	-6%	10µM*
CCOc1ccccc1Nc1nnc(SCC(=O)Nc2ccc3[nH]c(=O)[nH]c3c2)s1	-3%	2%	2%	-6%	-23%	18µM*
CCOC(=O)c1cc(S(=O)(=O)Nc2ccc(Br)c(C)c2)[nH]n1	18%	20%	x	-2%	x	x
CCOC(=O)c1[nH]c(C)c(C(=O)NCCc2ccccc2)c1C	-5%	-6%	x	-1%	x	x
Cc1ccc(-n2nc3ccc(NC(=O)/C=C/c4ccco4)cc3n2)cc1	-8%	-24%	-6%	2%	-4%	28µM*
Cn1nnnc1SCC(=O)c1cccs1	1%	40µM*	-10%	-7%	-15%	-21%
SMILES	AmpC detergent	Sm TGR inh	SARS PLP yeast	Tb PYK inh	RE007 growth inh	AmpC inh no detg
O=C(C1=C[C@@H](c2ccc(C(F)(F)F)cc2)C[C@@H](OCCCCO)O1)N1CCN(Cc2ccccc2)CC1	0%	u	-1%	-13%	-4%	208%
N#Cc1c(-c2ccco2)cc(-c2ccc(F)cc2)nc1N	-4%	6.3µM*	0%	-10%	-29%	-38%
O=C(CCCCn1c(=O)c2ccccc2n(Cc2ccccc2Cl)c1=O)NCCc1ccccc1	18%	0%	x	1%	x	x
Cn1c(CCNC(=O)c2ccco2)nc2cc(NC(=O)COc3ccc(Cl)cc3)ccc21	0%	0%	x	-2%	x	x
C#Cc1ccc([C@@H]2C=C(C(=O)N3CCN(Cc4ccccc4)CC3)O[C@H](OCCCCO)C2)cc1	5%	13µM*	-2%	x	x	159%
COc1cc(NC(=O)Cn2nnc(-c3ccccc3N)n2)cc(OC)c1	-5%	-8%	6%	-4%	5%	20µM*
CCc1ccc(-n2c(Cc3ccccc3)n[nH]c2=S)cc1	-7%	3%	1%	4µM*	-4%	-13%
Brc1ccc(-c2ncc3ccccn23)cc1	0%	28µM*	-14%	1%	2%	-28%
NS(=O)(=O)c1ccc(-c2ccc(/C=C3\SC(=S)N(C4CCS(=O)(=O)C4)C3=O)o2)cc1 (stereo not given)	0%	1%	0%	-13%	-13%	-25%
CC(=O)c1cccc(S(=O)(=O)N2CCn3cccc3C2C)c1 (stereo not given)	u	32µM*	-1%	0%	1%	-7%
CC(=O)c1sc2nc(-c3ccco3)ccc2c1N	-3%	0.89µM*	-4%	u	u	-25%
COc1ccc(S(=O)(=O)Cc2ccc(C(=O)NCCCN3CCc4ccccc4C3)o2)cc1	2%	45µM*	6%	-8%	-2%	35%
O=S(=O)(c1ccccc1)c1nc(-c2ccccc2)oc1N1CCOCC1	2%	8%	1%	3%	-8%	6%
O=C(Nc1ccc(F)cc1F)c1cc(-c2ccccc2O)no1	3%	-7%	x	-8%	x	x
CCN(C(=O)CN1C(=O)c2ccccc2Sc2ccc(C(=O)OC)cc21)c1cccc(C)c1	15%	8%	x	-6%	x	x
C1=C(c2ccc(-c3ccccc3)cc2)Nc2ncnn2C1c1ccco1 (stereo not given)	-2%	22µM*	x	-5%	u	-51%
CCOc1ccccc1CNC(=O)CCc1c(C)nn(-c2ccc(N3CCCC3)nn2)c1C	-7%	-1%	x	-2%	x	x
N#C/C(=C\c1ccc(Sc2nc3ccccc3[nH]2)o1)c1ccccc1	u	-25%	-11%	4%	-7%	-39%
O=C(NC(N1CCOCC1)C(Cl)(Cl)Cl)c1ccc(F)cc1 (stereo not given)	-4%	x	0%	-13%	-14%	-10%
CC(C)CNc1nc(NC(C)(C)C)nc(Oc2ccc(=O)n(-c3ccccc3)n2)n1	10%	10%	x	0%	x	x
Oc1ccc2ccccc2c1CN1CCN(c2ccccc2F)CC1	-8%	11µM*	2%	2%	3%	-28%
